Assay outcomes as filed in PubChem BioAssay.
TRPML1 inh: blocks the human TRPML1 channel | Q9GZU1 | TRPML1-inducible cells, Ca2+ dye fluorescence, FDSS; stronger effect = lower value; inhibition of EC80 agonist-evoked calcium signal | activity change, negative = inhibition, % (concentration not given with the values) | 390,000 tested, 0.02% active | AID 624415; in the data active = activity change below about -50%; inconclusive = between about -30% and that limit;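 note: stimulus is agonist 54-4 at its EC80 concentration; % is set by controls: 0 for no effect and ±100 for the full control effect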
Target sequence (Q9GZU1 whole entry, looked up): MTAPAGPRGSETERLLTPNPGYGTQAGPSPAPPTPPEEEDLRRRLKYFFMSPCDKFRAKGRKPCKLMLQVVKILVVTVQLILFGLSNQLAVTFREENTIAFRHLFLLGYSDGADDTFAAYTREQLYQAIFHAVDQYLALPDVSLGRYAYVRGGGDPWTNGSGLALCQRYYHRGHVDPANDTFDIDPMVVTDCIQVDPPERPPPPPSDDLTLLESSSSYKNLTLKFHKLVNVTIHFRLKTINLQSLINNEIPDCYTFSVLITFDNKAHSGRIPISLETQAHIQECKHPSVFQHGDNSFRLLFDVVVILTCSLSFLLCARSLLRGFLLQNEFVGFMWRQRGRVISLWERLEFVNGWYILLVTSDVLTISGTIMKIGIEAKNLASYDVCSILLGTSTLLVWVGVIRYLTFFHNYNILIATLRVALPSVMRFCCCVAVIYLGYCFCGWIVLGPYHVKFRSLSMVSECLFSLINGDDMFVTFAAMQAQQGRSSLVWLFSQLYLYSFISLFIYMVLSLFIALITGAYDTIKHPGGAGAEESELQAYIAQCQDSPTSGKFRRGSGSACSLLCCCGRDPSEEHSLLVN
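Tet-induced TRPML1-DL cells loaded with Ca8 no-wash calcium dye were read kinetically on FDSS. Compound addition was followed by EC80 agonist 54-4 (4 uM final); inhibition was read over 110 s.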
TRPML1 agonist: activates the human TRPML1 channel. TRPML1-expressing cells, Ca2+ dye fluorescence, FDSS. activation, % (test concentration not listed). 410,000 tested, 0.12% active. AID 624414; in the data active = activation above about 50%; inconclusive = mostly about 30% to 49%; note: 0% is about no effect
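Tetracycline-induced TRPML1-DL cells are seeded and incubated overnight before loading with a no-wash Ca2+ dye and quencher. Agonist activity is taken from the 110 s fluorescence read following compound pin-transfer on an FDSS, before EC80 54-4 challenge.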
TRPV1 agonist: agonists of human vanilloid receptor 1 (TRPV1); 320,000 tested, 0.19% active; activation, % at 8.33 µM; TRPV1-expressing cells, Fluo-8 calcium influx, agonist mode; Q8NER1; in the data active = activation above about 80%; inconclusive = between about 30% and that limit; note: 0% is about no effect
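Cells expressing TRPV1 were dye-loaded with Fluo-8 and read kinetically: 10 s baseline, 3 min after compound (agonist portion), then 2 min after EC20 capsaicin (allosteric enhancer portion). Calcium-bound dye fluorescence at 480/520 nm.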
TRHR agonist: agonists of human TRH receptor. TRHR cells, calcium flux fluo-8, FDSS agonist mode. activation, % at 2 µM. 360,000 tested, 0.18% active; in the data active = activation above about 30%; note: 0% is about no effect
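Agonist-mode FDSS calcium read (Ex 480/Em 530, 1 s cycles) in 1536-well TRHR cells with fluo-8 dye, after 10-cycle baseline and 23 nL compound addition; TRH at EC20 (10 nM final) added afterwards for the enhancer phase.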
TRPV1 PAM: human TRPV1 potentiation. Q8NER1. TRPV1-expressing cells, Fluo-8 calcium influx, capsaicin EC20 potentiation. potentiation, % at 8.33 µM. 320,000 tested, 0.02% active. AID 540277; in the data active = potentiation above about 80%; inconclusive = between about 30% and that limit; note: 0% is about no effect
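TRPV1-expressing cells were cultured overnight at 35.5C and loaded with Fluo-8 calcium dye for 40 to 90 min at room temperature. After a 10 s baseline, compound was added and calcium influx was read kinetically for 3 min (ex 480/em 520 nm).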
TRHR PAM: allosteric enhancers of human TRH receptor; TRHR cells, fluo-8 calcium fluorescence, EC20 TRH enhancement; enhancement, % at 2 µM; 360,000 tested, 0.66% active; AID 493056; in the data active = enhancement above about 30%; note: 0% is about no effect
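Enhancer read-out: after compound pinning and an initial kinetic agonist-mode read, an EC20 of TRH (10 nM final) was injected and fluo-8 calcium signal (Ex 480/Em 530) followed at 1 s/cycle for 100 cycles in TRHR-expressing cells.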
* marks the source's active call; other numbers are inactive results; u = inconclusive; x = no result shown. Shown are actives, neighbours in structure and some others; about 0.96% of the full set was active somewhere.

SMILES	TRPML1 inh	TRPML1 agonist	TRPV1 agonist	TRHR agonist	TRPV1 PAM	TRHR PAM
Cc1nnc(SCC(=O)N2CCN(c3ccccc3)CC2)n(N)c1=O	5.8	-0.3	1.0	0.4	-6.2	38.0*
Cc1cc2nc3c(=O)n(C4CCCCC4)c(=O)[nH]c3nc2cc1N	-30.0	86.8*	u	119.2*	-18.6	16.0
CC(C)NC(=O)c1ccc2c(=O)n(CC3CCCO3)c(=S)[nH]c2c1 (stereo not given)	2.2	-0.6	-8.5	-0.3	143.4*	7.1
Nc1cnccn1	x	-0.5	x	x	x	x
C=CCn1c(=O)c(C(=O)OCC)c(O)c2ccccc21	47.7	2.9	1.0	-0.3	1.8	5.6
COCCNC(=O)CN(C(=O)CCC(=O)Nc1ccccn1)c1ccc(C)cc1	-9.0	-0.1	-0.9	-0.3	2.9	-3.2
CCOC(=O)c1ccc(Nc2nc3nonc3nc2Nc2cccc(C)c2C)cc1	37.3	-0.4	x	6.3	x	-3.4
Cc1cccc(NC(=S)N(CCN2CCOCC2)Cc2cc3cc4c(cc3[nH]c2=O)OCCO4)c1	-4.0	1.9	u	-0.8	-6.7	33.9*
CC[N+]1(CC(=O)c2ccc(OC)cc2)CCCCC1	x	0.2	x	x	x	x
COc1ccccc1Cc1nc2ccccc2nc1SCC(=O)NCc1ccc(C)cc1	-11.0	0.2	x	-0.6	x	1.7
c1ccc2c(c1)ncn2CCCOc1ccc2c(c1)CCC2	-8.9	-0.5	u	-0.6	-10.9	4.8
CN(C)S(=O)(=O)c1cccc(NC(=O)COC(=O)CCOc2ccccc2)c1	-15.1	-0.7	1.5	-0.4	-2.2	32.5*
Cc1ccc(-c2nnn(C/C(N)=N/O)n2)cc1	-7.4	-0.4	-3.9	3.9	2.2	35.8*
Cc1ccc(NC(=S)Nc2cccc(S(=O)(=O)Nc3c(C)n(C)n(-c4ccccc4)c3=O)c2)cc1	22.3	-0.6	-0.6	-0.2	11.5	32.4*
COc1cc(NC(=O)CSc2nc3[nH]ncc3c(=O)n2-c2ccccc2C)cc(OC)c1OC	-2.8	-0.3	-0.1	-0.1	6.8	-2.3
NC(=O)C1(c2ccccc2)CCCN1C(=O)c1ccccc1Br (stereo not given)	-20.3	3.6	-1.2	0.1	u	35.9*
COCCNC(=O)CN(C(=O)CCC(=O)Nc1ccccn1)c1ccc(F)cc1	13.3	-0.6	-1.5	0.0	-12.7	33.4*
CC(NC(=O)c1noc2c1CCCCC2)c1ccccc1 (stereo not given)	25.6	-1.5	u	1.8	-21.8	30.5*
COc1ccc(CNC(=S)NCc2ccc(Cl)cc2)cc1OC	-27.7	0.4	97.0*	1.3	4.7	-8.3
CN(C)CCCNC(=O)c1cc(C(=O)c2ccccc2F)c[nH]1	9.7	-0.1	-2.0	1.9	10.7	5.7
COc1cc(CCC(=O)OCC(=O)Nc2ccccc2C#N)cc(OC)c1OC	-22.2	1.4	1.6	0.4	2.1	33.6*
CCOc1cc(/C=C2\SC(=S)N(Nc3ccccc3)C2=O)ccc1O	46.7	22.4	8.6	34.7*	15.6	-2.3
Cc1[nH]c2ccccc2c1C(=O)CNc1ccc(Br)cc1	x	1.9	x	x	x	x
CC(C)NC(=O)NC(=O)COC(=O)c1cc(S(=O)(=O)N2CCCCC2)ccc1N1CCOCC1	-12.4	0.5	13.5	-1.7	-6.6	-4.7
Cc1ccc(NC(=O)c2cnc3ccccc3n2)cc1C	3.4	1.0	84.4*	-1.0	-11.8	-1.5
SMILES	TRPML1 inh	TRPML1 agonist	TRPV1 agonist	TRHR agonist	TRPV1 PAM	TRHR PAM
CCCCC1=NN(C(=O)c2ccco2)C(O)(C(F)(F)F)C1 (stereo not given)	-4.1	-0.1	3.0	-0.6	9.5	35.7*
O=C(CN(C(=O)CCC(=O)Nc1ccccn1)c1ccc(F)cc1)NCc1ccco1	22.8	0.7	-1.0	-1.5	-18.8	-9.9
O=C(c1ccc2c(=O)n(Cc3ccco3)c(=S)[nH]c2c1)N1CCN(Cc2ccc3c(c2)OCO3)CC1	x	-0.4	x	x	x	x
N#C/C(=C\c1cc(Br)c(O)c(Br)c1)c1nc2ccccc2c(=O)[nH]1	7.5	1.9	x	78.1*	x	20.3
COc1cc2nc(N3CCCCC3)nc(NC3CCN(Cc4ccccc4)CC3)c2cc1OC	x	0.0	x	x	x	x
COC(=O)c1ccc(Cl)c(-c2ccc(/C=N/NC(=O)Nc3ccccc3)o2)c1	-13.8	-1.0	0.7	0.2	17.3	31.0*
Cc1cccc(Cn2ncc3c4sc(C)cc4n(C)c3c2=O)c1	x	x	x	0.2	x	8.1
Cc1ccc(Nc2nc(-c3cccnc3)nc3ccccc23)cc1	0.4	5.5	95.1*	8.1	2.9	-0.9
CCn1cc(C(=O)OCC(=O)N(C)C2CCS(=O)(=O)C2)c(=O)c2ccc(C)nc21 (stereo not given)	13.9	-0.2	2.1	0.1	19.0	31.1*
O=C(N/N=C/c1cccnc1)c1ccc(NC(=O)c2ccccc2Cl)cc1	13.6	-1.0	u	1.1	-16.1	31.3*
O=C(N/C=C/c1ccccc1)c1ccccc1	-3.4	1.3	83.1*	-0.2	-10.0	2.5
C(=Nc1cccnc1)c1ccnc2ccccc12	x	-0.2	x	x	x	x
COc1ccc2c(c1)CCc1c(C(=O)N3CCOCC3)noc1-2	9.7	-0.7	81.2*	0.7	-14.5	13.6
CCN(Cc1ccccc1)S(=O)(=O)c1cc(C(=O)Nc2cc(Cl)cc(Cl)c2)ccc1F	1.7	0.7	x	0.6	x	1.7
COCCCN(C(=S)Nc1cccc(Cl)c1)C(C)c1ccncc1 (stereo not given)	-5.0	-0.7	2.8	0.8	-13.4	36.6*
Clc1ccc(/C=C/c2ccc3ccccc3n2)c(Cl)c1	x	-0.6	x	x	x	x
CCOC(=O)C(NC(=O)Nc1ccc(F)cc1F)(Oc1ccccc1)C(F)(F)F (stereo not given)	3.2	-0.2	-9.9	-1.9	9.6	31.5*
O=C(NCC1CC1)c1ccc2nc(-c3ccoc3)c(-c3ccoc3)nc2c1	x	-0.9	x	x	x	x
CC1CCN(c2ccc(NC(=O)Cc3ccccc3)cc2)CC1	-50.9*	-0.2	u	-0.4	-8.0	0.7
O=C(NCCc1nc2ccccc2n1CCOc1ccccc1)C1CCCCC1	x	-0.5	x	x	x	x
COc1ccccc1Oc1coc2c(CN3CCOCC3)c(O)ccc2c1=O	8.9	-0.1	2.7	-0.1	-7.6	36.8*
COC(=O)c1cc2occc2n1Cc1cccc(C)c1	12.5	-0.1	4.3	-3.3	2.3	-0.9
C/C(=N\NC(=O)Nc1ccccc1)c1ccc2ccccc2c1	-4.6	0.9	-0.2	-0.5	-2.5	3.2
CN(C)S(=O)(=O)c1cccc(NC(=S)NCc2ccco2)c1	31.1	1.4	-3.0	1.8	-1.0	38.5*
Cn1c2cc(B(O)O)sc2c2cnn(Cc3c(F)cccc3Cl)c(=O)c21	x	x	x	3.4	x	5.5
